# Assay results reported in PubChem BioAssay AID590 (National Center for Advancing Translational Sciences (NCATS), 2007).
# Among all 59,000 compounds or so, about 6,500 (11%) were called active. Inconclusive results (about 15%) are left out. Cut-off read from the data, not from the text of the source: active = max dye-equivalent concentration above about 10 nM; inconclusive = mostly about 1.1 nM to 9.6 nM; inactive = weaker than that. Shown is part of a subset that was picked to be rich in actives.
# Assay: qHTS Assay for Spectroscopic Profiling in A350 Spectral Region
# Conditions: Compound autofluorescence, 340/450 nm, Alexa 350 dye-equivalents; active compounds read high
row,SMILES,max dye-equivalent concentration
1,Cc1cccc(-n2c(N)cc(=O)nc2SC(C)C(=O)NC2CCCCC2)c1 (stereo not given),inactive
2,CN1C(=O)c2ccc(NC(=O)c3c(F)c(F)c(F)c(F)c3F)cc2C1=O,110 nM (active)
3,C[C@@H](Nc1nc(-c2ccccc2)nc2c1oc1ccccc12)C(=O)O,inactive
4,O=C(CS(=O)(=O)Cc1ccccc1)NCC1CCCO1 (stereo not given),inactive
5,CCN(Cc1ccncc1)C(=O)[C@@H](CO)c1ccccc1,inactive
6,Cc1ccc(-c2noc(CN3CCN(Cc4ccccc4)CC3)n2)cc1,inactive
7,O=C(c1cccc2ccccc12)N1CCN(c2ccccc2F)CC1,inactive
8,COc1ccc(-c2nc(-c3ccccc3)no2)c(OC)c1,inactive
9,O=C(c1cccc(F)c1)N1CCC2(CC1)CCN(c1ccccc1)CC2,inactive
10,Clc1ccc(C=Nc2ccc3c(c2)Cc2ccccc2-3)c(Cl)c1,inactive
11,Cc1ccc(-c2ccc(=O)n(CC(=O)NCCCN3CCCCC3)n2)cc1,inactive
12,COc1ccccc1N1CCN(C(=O)c2cc(-c3ccc(Cl)c(Cl)c3)on2)CC1,inactive
13,Cc1ccc(S(=O)(=O)NCc2nc3ccccc3c(=O)n2N)cc1,inactive
14,COCCn1nnnc1CN1CCC(NC(=O)Nc2cccc(OC)c2)CC1,inactive
15,COCCn1c(=O)c(CCc2ccccc2)nc2cncnc21,88 nM (active)
16,Cc1nc2ccc(NC(=O)N3CCC(c4ccccc4)C3)cc2nc1C (stereo not given),410 nM (active)
17,c1ccc(-n2ncc3c(N4CCCC4)ncnc32)cc1,inactive
18,Clc1cccc(Cl)c1Cn1nnc(-c2cccs2)n1,inactive
19,CNC(=O)c1ccc2nc(NC(C)=O)sc2c1,inactive
20,O=C(c1csnn1)N1CCC[C@@]2(CCN(Cc3nccs3)C2)C1,inactive
21,CCCCn1nnnc1NCc1cc(OC)c(OC)c(OC)c1,inactive
22,COCCNc1cc(-c2c(C)noc2C)ncn1,14 nM (active)

row,SMILES,max dye-equivalent concentration
1,O=C(CC1NCCNC1=O)Nc1ccc(Oc2ccccc2)cc1 (stereo not given),inactive
2,CNC(=O)CSc1nnnn1-c1ccc(C)cc1C,inactive
3,O=C1c2ccccc2C(=O)C1c1ccccc1,inactive
4,CS(=O)(=O)c1ccc2nc(NC(=O)CN3CCCCCC3)sc2c1,inactive
5,Cc1nc(NCc2ccccc2)c(C(N)=O)c2c1COC(C)(C)C2,150 nM (active)
6,CCOC(=O)N1CC=C2C(C#N)=C(N)C(C#N)(C#N)[C@H](c3cccs3)[C@H]2C1,35 nM (active)
7,CCOC(=O)N1CCN(C(=O)c2cc3c(ccc4ccccc43)oc2=O)CC1,1700 nM (active)
8,O=c1cnc2cnc(Nc3ccccc3)nc2n1Cc1ccc(F)cc1,inactive
9,CC(C)c1ccc(NC(=O)NC2CCCCC2)cc1,inactive
10,CCOC(=O)C1=C(C)NC(C)=C(C(=O)OCC)C1c1ccccn1,330 nM (active)
11,Clc1ccc(C(c2ccc(Cl)cc2)n2cc[n+](C[C@@H](OCc3ccc(Cl)cc3Cl)c3ccc(Cl)cc3Cl)c2)cc1,inactive
12,C=CCNC(=O)C12CC3CC(C1)CC(C(=O)NCC=C)(C3)C2,inactive
13,CCN(CC)P(=O)(/C(Cl)=C\Nc1c(C)n(C)n(-c2ccccc2)c1=O)N(CC)CC,inactive
14,CC1(C)Cc2ccccc2-c2nc(CN3CCOCC3)[nH]c(=O)c21,inactive
15,CC(C)Cc1ccc(S(=O)(=O)N2CCN(C(=O)c3ccco3)CC2)cc1,inactive
16,O=C(CCCCn1c(=O)[nH]c2ccccc2c1=O)NCc1ccc2c(c1)OCO2,inactive
17,COCCNC(=O)c1ccccc1-c1nc(-c2ccccc2Cl)no1,inactive
18,CCOC(=O)CNC(=O)CSc1nnc(-c2cccc(OC)c2)n1CC,inactive
19,CC(C)(CSc1nncn1/N=C/c1ccco1)NS(=O)(=O)c1ccc(Cl)cc1,inactive
20,O=C(NCc1ccc(Cl)cc1)c1cc2c(nc3sccn32)s1,inactive
21,COc1ccc(C(=O)NCc2cn3ccccc3n2)cc1,inactive
22,CCNc1nc(NCC)nc(N(C)n2cnnc2)n1,inactive

row,SMILES,max dye-equivalent concentration
1,CCOC(=O)CCCNC(=O)CN1C(=O)NC(CCc2ccccc2)C1=O (stereo not given),inactive
2,CC(=O)NC1=NC(=O)CS1,inactive
3,Cc1cccc(N2CCN(C(c3ccccc3)c3nnnn3CC3CCCO3)CC2)c1C (stereo not given),inactive
4,CCOC(=O)c1[nH]c2ccc(OC)cc2c1NC(=O)CCN1CCN(Cc2ccccc2)CC1,64 nM (active)
5,CCOC(=O)c1ccc(NC(=O)CSc2nnc(COc3ccccc3OC)n2C)cc1,inactive
6,Cc1nc2ccccc2cc1O,2500 nM (active)
7,CC(C)Cc1nc(N2CCOCC2)c(C#N)c2c1CCC2,62 nM (active)
8,CC(C)NC(=O)N1CCCC2(CCN(C(=O)c3cccn3C)CC2)C1,inactive
9,Cc1cc(C)n(-c2nc(SCC(=O)N3CCCC3)c3c4c(sc3n2)CCCC4)n1,inactive
10,COc1ccccc1-n1cnc2cc(NS(=O)(=O)c3ccccc3)ccc21,inactive
11,CCOC(=O)c1c(C)oc2ccc(OCC(=O)N(CC)CC)cc12,inactive
12,CCN1CCCC1CNc1ncnc2c1[nH]c1ccc(F)cc12 (stereo not given),14 nM (active)
13,Cc1ccc(OCC(=O)Nc2ccc(-c3nc4ncccc4o3)cc2)cc1,25 nM (active)
14,CCN(CC)S(=O)(=O)c1ccc2[nH]cc(C(=O)NCCc3ccccc3)c(=O)c2c1,inactive
15,O=C(O)c1nn(-c2ccc(Cl)cc2)c2c1C(=O)c1ccccc1C2=O,inactive
16,COC(=O)c1ccc(C2C3=C(Nc4nnnn42)c2ccccc2OC3)cc1 (stereo not given),74 nM (active)
17,CN(C)/C=C/c1c(C#N)c(=O)ncn1Cc1ccccc1,inactive
18,CCOC(=O)c1c(NC(=O)CCC(=O)NCc2ccco2)sc2c1CCCC2,inactive
19,O=C(c1ccncc1)N1CCC2(CCCN(C(c3ccccc3)c3ccccc3)C2)CC1,inactive
20,NS(=O)(=O)c1cc(C(=O)O)c(Cl)c([N+](=O)[O-])c1Cl,inactive
21,Nc1ccc(-c2nnc(-c3ccc(-c4ccccc4)cc3)o2)cc1,300 nM (active)
22,CCCC(=O)Nc1nnc(CC(=O)OCC)s1,inactive

row,SMILES,max dye-equivalent concentration
1,CSCCC(NC(N)=O)C(=O)N(C)CC(=O)Nc1ccc(C)cc1 (stereo not given),inactive
2,COc1ccc(C(=O)NC(=O)CSc2nnc(-c3ccco3)n2-c2ccccc2)cc1,inactive
3,Cc1ccc(S(=O)(=O)NCc2cn3ccsc3n2)c(C)c1,inactive
4,CCCCn1c(SCC(=O)NCCc2ccc(OC)c(OC)c2)nc2c1c(=O)n(C)c(=O)n2C,inactive
5,CCCn1c(SCC(=O)N2CCc3ccccc32)nnc1-c1ccncc1,inactive
6,NCC(=O)[C@@H](O)[C@H](O)[C@H](O)CO,inactive
7,CNC(=O)C1CC(=O)N(Cc2ccc3c(c2)OCO3)C(=Nc2ccc(F)cc2)S1 (stereo not given),inactive
8,Cc1cccc(C)c1NC(=O)N1CC=C(n2c(=O)[nH]c3ccccc32)CC1,inactive
9,CC(=O)N=c1ncn(CC(COC(C)=O)OC(C)=O)c2nc[nH]c12 (stereo not given),inactive
10,COc1ccc(C(=O)N2CCC3(CC2)CCN(c2ccccn2)CC3)cc1,inactive
11,CSc1ccc(-c2c(C#N)c(N)nc3c2c(C)nn3-c2ccccc2)cc1,360 nM (active)
12,CCOc1ccc2[nH]c(=O)c(C(c3nnnn3CCOC)N3CCOCC3)cc2c1 (stereo not given),690 nM (active)
13,Cc1nn(-c2ccccc2)c(C)c1C(=O)OCC(=O)NC(=O)NC1CCCCC1,inactive
14,O=C(CC1CCCCC1)Nc1c2c(nn1-c1ccc(F)cc1)CS(=O)(=O)C2,inactive
15,C=CCn1c(COc2ccccc2C)nnc1SCC(=O)O,inactive
16,Clc1ccccc1-c1cc(NCCN2CCOCC2)ncn1,inactive
17,COc1ccc2[nH]cc(CCNc3ncnc4ccc(-c5ccc(C(=O)N(C)C)cc5)cc34)c2c1,inactive
18,CC(=O)C1C(c2cccc(Oc3ccccc3)c2)NC(=O)NC1(O)C(F)(F)F (stereo not given),inactive
19,COc1ccccc1OCCC(=O)OCC(=O)NC(=O)NC(C)(C)C,inactive
20,Cc1ccc(C(=O)NC2CCN(C(=O)N3CCOCC3)CC2)cc1,inactive
21,COc1ccc(S(=O)(=O)N2CCN(C(=O)c3cccs3)CC2)cc1OC,3700 nM (active)
22,N#C/C(=C\c1ccc(O)c(O)c1)C(=O)NCc1ccccc1,inactive

row,SMILES,max dye-equivalent concentration
1,COc1ccc(-c2n[nH]c(C)c2-c2ccc(OC)c(OC)c2)c(O)c1,inactive
2,CC(=O)N1CCC2(CCCN(c3ncccn3)C2)CC1,inactive
3,O=C1NC(c2ccncc2)Nc2sc3c(c21)CCCC3 (stereo not given),58 nM (active)
4,CCOc1cc(NC(=O)c2ccco2)c(OCC)cc1NC(=O)COc1ccccc1,78 nM (active)
5,CCOc1ccc2cc(C#N)c(SCC(=O)OC)nc2c1,31 nM (active)
6,CSc1ccc(S(=O)(=O)Nc2cccc(F)c2)cc1,inactive
7,O=C(Cn1nc(C(F)(F)F)c2c1CCC2)NCc1ccc(F)cc1,inactive
8,CCOc1cccc(-c2nnc3sc(COc4ccc(OC)cc4)nn23)c1,inactive
9,COc1ccc(OC)c(S(=O)(=O)Nc2ccccc2F)c1,75 nM (active)
10,Cc1cccc(Cn2c(N3CCN(c4ccccc4)CC3)nc3c2c(=O)n(C)c(=O)n3C)c1,inactive
11,CC(=O)c1ccc(-n2nnnc2SCC(=O)N2CCN(C(=O)c3ccco3)CC2)cc1,inactive
12,c1cc(-n2cnnn2)ccc1NC1=NCCC1,inactive
13,N#Cc1ccc(CSc2nnc(-c3ccccn3)n2-c2ccc(Cl)cc2)cc1,inactive
14,CCOC(=O)c1ccc(NC(=O)CSc2ncccn2)cc1,inactive
15,CSCCC(Nc1nc2ccccc2s1)C(=O)O (stereo not given),inactive
16,CCn1c(SCC(=O)NCc2ccco2)nnc1-c1ccc(N)cc1,inactive
17,Oc1c(Br)cc(CN(Cc2cc(Br)c(O)c(Br)c2)C2CCCCC2)cc1Br,inactive
18,Cn1c(CCN2CCCCCC2)nc2cc(NC(=O)Nc3ccccc3)ccc21,inactive
19,Cn1cccc1C(=O)N1CCC2(CC1)CN(c1cccc(-c3ccccc3)c1)C2,inactive
20,O=c1oc2c(CN3CCCCC3)c(O)ccc2c2c1CCCCC2,13000 nM (active)
21,O=C(Oc1ccc2c(c1)CCC2)N1CCOCC1,inactive
22,COc1ccc(Oc2ncc3nc(C)c(=O)n(-c4ccccc4)c3n2)cc1,inactive
